Test results taken from PubChem BioAssay (NCI).
Several values for one entry are separate records, joined by “and”; a condition that tells them apart may be missing. Equal values may be shown once. This is part of a sample that, as a whole, favours compounds with a hit. Of some 79,000 tested, about 15% had one in any assay. A structure can be active in one record and inactive in another. Activity calls are given as the source filed them. Rule as the data show it: active = growth inhibition above about 70%; inactive = the rest.

What was measured:
[1] = NCI Yeast Anticancer Drug Screen. Data for the rad52 strain (AID 147);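 also: 0% = growth of vehicle-treated control cultures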; settings: S. cerevisiae rad52 mutant growth inhibition, stronger effect = higher value
Summary of the method: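 Compounds are applied to a genetically defined yeast strain lacking normal DNA damage repair, and inhibition of growth is expressed relative to cultures given vehicle only.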

[2] = NCI Yeast Anticancer Drug Screen. Data for the rad50EPP+ strain (AID 151);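 also: 0% = growth of vehicle-treated control cultures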; settings: S. cerevisiae rad50 mutant strain, stronger effect = higher value
Summary of the method: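 Compounds were applied to the rad50EPP+ yeast strain, which bears a defined DNA repair alteration, and growth inhibition was determined relative to vehicle-treated cultures.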

[3] = NCI Yeast Anticancer Drug Screen. Data for the mgt1 strain (AID 153); settings: S. cerevisiae mgt1 mutant growth inhibition, stronger effect = higher value
Summary of the method: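 Strain: mgt1 yeast, one of a set carrying defined DNA damage repair or cell cycle control alterations. Compound-treated growth compared with vehicle.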

[4] = NCI Yeast Anticancer Drug Screen. Data for the rad50 strain (AID 155);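 also: 0% = growth of vehicle-only cultures of the same strain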; settings: S. cerevisiae rad50 strain growth inhibition, stronger effect = higher value
Summary of the method: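 Growth of the mutant yeast was measured after compound exposure and referenced to vehicle-treated cultures.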

[5] = NCI Yeast Anticancer Drug Screen. Data for the mec2-1 strain (AID 157); settings: S. cerevisiae mec2-1 strain, stronger effect = higher value
Summary of the method: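 Strain: mec2-1 (DNA repair/cell cycle alteration). Compound exposure, then growth measured; inhibition expressed relative to vehicle.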

[6] = NCI Yeast Anticancer Drug Screen. Data for the rad14 strain (AID 159);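 also: 0% = growth of vehicle-treated control cultures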; settings: S. cerevisiae rad14 strain growth inhibition, stronger effect = higher value
Summary of the method: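 Here, inhibition of yeast growth was measured after compound exposure, using a strain with a genetic defect in DNA damage repair and vehicle-treated cultures as the reference.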

[7] = NCI Yeast Anticancer Drug Screen. Data for the sgs1 mgt1 strain (AID 161);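 also: 0% = growth of cultures given vehicle only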; settings: S. cerevisiae sgs1 mgt1 strain, stronger effect = higher value
Summary of the method: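 Genetically altered yeast, compound exposure, growth inhibition relative to vehicle.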

[8] = NCI Yeast Anticancer Drug Screen. Data for the CLN2oe strain (AID 163);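 also: 0% = growth of vehicle-only control cultures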; settings: S. cerevisiae CLN2oe strain, stronger effect = higher value
Summary of the method: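 Growth of a genetically modified yeast strain is measured after compound exposure and compared with cultures given vehicle alone.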

[9] = NCI Yeast Anticancer Drug Screen. Data for the cln2 rad14 strain (AID 165);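 also: 0% = growth equal to vehicle treated cultures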; settings: S. cerevisiae cln2 rad14 strain, stronger effect = higher value
Summary of the method: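 Compounds are applied to the cln2 rad14 yeast strain, and growth is then compared with that of vehicle-treated cultures to give inhibition.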

[10] = NCI Yeast Anticancer Drug Screen. Data for the bub3 strain (AID 167); settings: S. cerevisiae bub3 mutant strain, stronger effect = higher value
Summary of the method: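 Whole-cell yeast assay. The mutant strain was incubated with compounds, and growth inhibition was determined by comparison with vehicle-treated cells.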

[11] = NCI Yeast Anticancer Drug Screen. Data for the wt2 strain (AID 169);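 also: 0% = growth of vehicle-treated yeast cultures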; settings: S. cerevisiae wt2 strain growth inhibition, stronger effect = higher value
Summary of the method: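 This strain belongs to a panel of yeast strains with defined genetic alterations in DNA damage repair or cell cycle control. Compounds are applied, and growth inhibition is measured against vehicle-treated cultures.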

[12] = NCI Yeast Anticancer Drug Screen. Data for the mlh1 strain (AID 171);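 also: 0% = growth of vehicle-treated control cultures of the same strain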; settings: S. cerevisiae mlh1 strain growth inhibition, stronger effect = higher value
Summary of the method: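 Growth of the mutant yeast strain after compound exposure, expressed as inhibition relative to vehicle-only controls.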

[13] = NCI Yeast Anticancer Drug Screen. Data for the sgs1 strain (AID 173);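 also: 0% = growth of vehicle-only control cultures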; settings: S. cerevisiae sgs1 mutant, stronger effect = higher value
Summary of the method: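 Growth of a yeast strain bearing a defined genetic alteration is measured after compound treatment. Inhibition is expressed relative to vehicle-only controls.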

[14] = NCI Yeast Anticancer Drug Screen. Data for the mlh1 rad18 strain (AID 175); settings: S. cerevisiae mlh1 rad18 strain growth inhibition, stronger effect = higher value
Summary of the method: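 Read-out is yeast growth inhibition, calculated against vehicle-only controls. The compound was applied to a strain engineered with DNA damage repair alterations.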

[15] = NCI Yeast Anticancer Drug Screen. Data for the rad18 strain (AID 177); settings: S. cerevisiae rad18 mutant growth inhibition, stronger effect = higher value
Summary of the method: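 Growth of the mutant yeast strain after compound exposure, normalised to vehicle-only cultures.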

[16] = at 5.0 µM (retest, dose inferred, filed as 0.5)
[17] = at 50.0 µM (retest, dose inferred, filed as 5.0)

For `O=C(NNc1ccccc1)C(O)C(O)C(O)C(O)C(O)CO` (stereo not drawn), the growth inhibition ([1]; at 1.2 µM) was 3% (inactive), the growth inhibition ([1]; at 3.7 µM) was 11% (inactive) and the growth inhibition ([1]; at 11.0 µM) was 29% (inactive). For the same molecule, the growth inhibition ([1]; at 33.0 µM) was 53% (inactive), the growth inhibition ([1]; at 100.0 µM) was 93% (active) and the growth inhibition ([2]; at 1.2 µM) was 9% (inactive). The growth inhibition ([2]; at 3.7 µM) was 29% (inactive), the growth inhibition ([2]; at 11.0 µM) was 43% (inactive) and the growth inhibition ([2]; at 33.0 µM) was 64% (inactive). For the same molecule, the growth inhibition ([2]; at 100.0 µM) was 86% (active), the growth inhibition ([3]; at 1.2 µM) was 6% (inactive) and the growth inhibition ([3]; at 3.7 µM) was 12% (inactive). For the same molecule, the growth inhibition ([3]; at 11.0 µM) was 23% (inactive), the growth inhibition ([3]; at 33.0 µM) was 50% (inactive) and the growth inhibition ([3]; at 100.0 µM) was 88% (active). For the same molecule, the growth inhibition ([4]; at 1.2 µM) was 5% (inactive), the growth inhibition ([4]; at 3.7 µM) was 7% (inactive) and the growth inhibition [4, 16] was 24% (inactive) and 10% (inactive). For the same molecule, the growth inhibition ([4]; at 11.0 µM) was 21% (inactive), the growth inhibition ([4]; at 33.0 µM) was 40% (inactive) and the growth inhibition [4, 17] was 48% (inactive) and 56% (inactive) and 87% (active). The growth inhibition ([4]; at 50.0 µM) was 91.7% (active) and 24.9% (inactive) and 57.1% (inactive), the growth inhibition ([4]; at 100.0 µM) was 84% (active) and the growth inhibition ([5]; at 1.2 µM) was -2% (inactive). For the same molecule, the growth inhibition ([5]; at 3.7 µM) was 2% (inactive), the growth inhibition [5, 16] was -5% (inactive) and 6% (inactive) and 1% (inactive) and the growth inhibition ([5]; at 11.0 µM) was 31% (inactive). The growth inhibition ([5]; at 33.0 µM) was 52% (inactive), the growth inhibition [5, 17] was 39% (inactive) and 48% (inactive) and 87% (active) and the growth inhibition ([5]; at 50.0 µM) was 51.7% (inactive) and 26.8% (inactive) and 80.2% (active). For the same molecule, the growth inhibition ([5]; at 100.0 µM) was 82% (active), the growth inhibition ([6]; at 1.2 µM) was 0% (inactive) and the growth inhibition ([6]; at 3.7 µM) was -1% (inactive). For the same molecule, the growth inhibition ([6]; at 11.0 µM) was 8% (inactive), the growth inhibition ([6]; at 33.0 µM) was 20% (inactive) and the growth inhibition ([6]; at 100.0 µM) was 59% (inactive). For the same molecule, the growth inhibition [7, 16] was -10% (inactive) and 9% (inactive) and 13% (inactive), the growth inhibition [7, 17] was 35% (inactive) and 52% (inactive) and 71% (active) and the growth inhibition ([7]; at 50.0 µM) was 78.5% (active) and 54.9% (inactive) and 60.7% (inactive). The growth inhibition ([8]; at 1.2 µM) was -2% (inactive), the growth inhibition ([8]; at 3.7 µM) was 3% (inactive) and the growth inhibition ([8]; at 11.0 µM) was 22% (inactive). The growth inhibition ([8]; at 33.0 µM) was 52% (inactive), the growth inhibition ([8]; at 100.0 µM) was 76% (active) and the growth inhibition [9, 16] was 4% (inactive) and 3% (inactive). For the same molecule, the growth inhibition [9, 17] was 54% (inactive) and 48% (inactive) and 81% (active), the growth inhibition ([9]; at 50.0 µM) was 54.4% (inactive) and 55.3% (inactive) and 78.8% (active) and the growth inhibition ([10]; at 1.2 µM) was -3% (inactive). For the same molecule, the growth inhibition ([10]; at 3.7 µM) was 0% (inactive), the growth inhibition [10, 16] was -1% (inactive) and 10% (inactive) and 14% (inactive) and the growth inhibition ([10]; at 11.0 µM) was 33% (inactive). For the same molecule, the growth inhibition ([10]; at 33.0 µM) was 75% (active), the growth inhibition [10, 17] was 38% (inactive) and 79% (active) and 90% (active) and the growth inhibition ([10]; at 50.0 µM) was 96.8% (active) and 45.6% (inactive) and 87.4% (active). The growth inhibition ([10]; at 100.0 µM) was 92% (active), the growth inhibition ([11]; at 1.2 µM) was 2% (inactive) and the growth inhibition ([11]; at 3.7 µM) was 12% (inactive). The growth inhibition ([11]; at 11.0 µM) was 28% (inactive), the growth inhibition ([11]; at 33.0 µM) was 39% (inactive) and the growth inhibition ([11]; at 100.0 µM) was 80% (active). For the same molecule, the growth inhibition ([12]; at 1.2 µM) was 4% (inactive), the growth inhibition ([12]; at 3.7 µM) was 2% (inactive) and the growth inhibition ([12]; at 11.0 µM) was 22% (inactive). For the same molecule, the growth inhibition ([12]; at 33.0 µM) was 44% (inactive), the growth inhibition ([12]; at 100.0 µM) was 91% (active) and the growth inhibition ([13]; at 1.2 µM) was 2% (inactive). The growth inhibition ([13]; at 3.7 µM) was 10% (inactive), the growth inhibition ([13]; at 11.0 µM) was 37% (inactive) and the growth inhibition ([13]; at 33.0 µM) was 67% (inactive). For the same molecule, the growth inhibition ([13]; at 100.0 µM) was 94% (active), the growth inhibition [14, 16] was 23% (inactive) and 28% (inactive) and 26% (inactive) and the growth inhibition [14, 17] was 85% (active) and 87% (active) and 93% (active). The growth inhibition ([14]; at 50.0 µM) was 86.9% (active) and 85.9% (active) and 95.2% (active), the growth inhibition ([15]; at 1.2 µM) was 5% (inactive) and the growth inhibition ([15]; at 3.7 µM) was 13% (inactive). For the same molecule, the growth inhibition ([15]; at 11.0 µM) was 39% (inactive), the growth inhibition ([15]; at 33.0 µM) was 67% (inactive) and the growth inhibition ([15]; at 100.0 µM) was 92% (active).
